Assay results reported in PubChem BioAssay (Tox21).
“And” between values parts separate entries of the source, which are not always exact repeats. Equal values may be shown once. Results filed as inconclusive are left out. A call without a number means that no potency is given here. Some compounds were tested as several samples or in several runs, with calls that do not always agree. The source made the active and inactive calls. Unless noted, the call rests on the fitted dose curve; in most records, active means well fitted curve in the direction sought with a large enough effect in the repeat runs; inconclusive means weak or mixed curves; inactive means no such curve, though single readings can be large; an effect the other way counts as inactive or inconclusive.

Assays:
[1] = qHTS assay for small molecules that induce genotoxicity in human embryonic kidney cells expressing luciferase-tagged ATAD5 (AID 651632); further: nearly all actives have a fitted effect of over 15% in size
Outline: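 Reporter cells (HEK293T) express luciferase-tagged ATAD5, a protein that accumulates after DNA damage. Treat 16 hr at 37C/5% CO2, add Amplite, wait 30 min at RT, and read luminescence.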

[2] = qHTS assay for small molecules that induce genotoxicity in human embryonic kidney cells expressing luciferase-tagged ATAD5 - cell viability (AID 651634; calls by dose curve; further: nearly all actives have a fitted effect of over 25% in size; further: potency means the concentration at half of the fitted maximal effect)
Outline: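 Seeding of 2,000 HEK293T ATAD5-luciferase cells per well preceded pin-tool compound transfer. Plates sat 15.5 hr at 37C under 5% CO2, then fluorescence was read after 30 min with CellTiter-Fluor.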

[3] = qHTS assay to test for compound auto fluorescence at 535 nm (green) in HepG2 cells (AID 720675)
[4] = qHTS assay to test for compound auto fluorescence at 590 nm (red) in HEK293 cells (AID 720679)
Outline: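 We plated HEK293 cells in 10% dialyzed FBS medium, let them adhere for 4-5 hr, then added 23 nL compound. Overnight at 37C and 5% CO2 preceded fluorescence measurement at 540/590nm.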

[5] = qHTS assay to test for compound auto fluorescence at 535 nm (green) in HEK293 cells (AID 720680)
[6] = qHTS assay to test for compound auto fluorescence at 460 nm (blue) in HEK293 cell free culture (AID 720681)
Outline: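 Compounds were added to cell-free DMEM with 10% FBS and fluorescence read directly. The blue channel used 405 nm excitation and 460 nm emission, with triamterene as the reference fluorophore.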

[7] = qHTS assay to test for compound auto fluorescence at 535 nm (green) in HEK293 cell free culture (AID 720682)
Outline: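 DMEM + 10% FBS, cell-free; cpd or DMSO pinned in; Ex485/Em535 read; output as fluorescein-equivalent signal.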

[8] = qHTS assay to test for compound auto fluorescence at 590 nm (red) in HepG2 cell free culture (AID 720684)
Outline: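 Compounds are added to culture medium (MEM, 10% FBS) lacking cells, then fluorescence is read at excitation 540 nm, emission 590 nm, with Rose Bengal sodium as the equivalency standard.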

[9] = qHTS assay to test for compound auto fluorescence at 460 nm (blue) in HepG2 cell free culture (AID 720685)
Outline: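 Compound (23 nL) or DMSO pinned into cell-free MEM with 10% FBS; blue fluorescence read at 405/460 nm excitation/emission, expressed as auto-fluorescence equivalency to triamterene.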

[10] = qHTS assay to test for compound auto fluorescence at 535 nm (green) in HepG2 cell free culture (AID 720686)
[11] = qHTS assay to test for compound auto fluorescence at 460 nm (blue) in HepG2 cells (AID 720687)
Outline: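 HepG2 cells in MEM with 10% FBS, attached overnight at 37 C, were exposed to compound or DMSO for 1 hr at 37 C, 5% CO2. Blue fluorescence was read at 405/460 nm, with triamterene as reference fluorophore.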

[12] = qHTS assay for identifying genotoxic compounds that show differential cytotoxicity against isogenic chicken DT40 cell lines with known DNA damage response pathways - Rad54/Ku70 mutant cell line (AID 743015); further: nearly all actives have a fitted effect of over 60% in size; further: potency means the concentration at half of the fitted maximal effect
[13] = qHTS assay to identify small molecule antagonists of the thyroid receptor (TR) signaling pathway - cell viability counter screen (AID 743064); further: nearly all actives have a fitted effect of over 50% in size; further: potency means the concentration at half of the fitted maximal effect
Outline: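 Viability of T3-stimulated (1 nM final) GH3.TRE-Luc cells is measured by CellTiter-Fluor fluorescence after 23.5 h compound exposure at 37 °C plus 30 min reagent incubation.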

[14] = qHTS assay to identify small molecule antagonists of the thyroid receptor (TR) signaling pathway (AID 743065); further: nearly all actives have a fitted effect of over 55% in size; further: potency means the concentration at half of the fitted maximal effect
Outline: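 GH3.TRE-Luc rat pituitary cells (two TREs driving luciferase) were dosed with compound, then stimulated with 1 nM T3 (final) for 23.5 h at 37 C. ONE-Glo luminescence was the read-out, with CellTiter-Fluor fluorescence as the cytotoxicity counter-screen.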

[15] = test system: thyroid hormone receptor (rat, GH3 cells); experiment: qHTS assay to identify small molecule agonists of the thyroid receptor (TR) signaling pathway (AID 743066; calls by dose curve)
[16] = qHTS assay to identify small molecule antagonists of the estrogen receptor alpha (ER-alpha) signaling pathway - cell viability counter screen (AID 743074; calls by dose curve;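 further: HEK293 cells carrying ER-alpha-UAS-bla reporter stimulated with 17beta-estradiol; nearly all actives have a fitted effect of over 45% in size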; further: potency means the concentration at half of the fitted maximal effect)
Aromatase (Homo sapiens) = Aromatase (Homo sapiens) (UniProt P11511); experiment: qHTS assay to identify aromatase inhibitors (AID 743083); further: nearly all actives have a fitted effect of over 55% in size; further: potency means the concentration at half of the fitted maximal effect
[17] = qHTS assay to identify aromatase inhibitors - cell viability counter screen (AID 743084);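 further: cells stimulated with testosterone during compound exposure; nearly all actives have a fitted effect of over 55% in size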; further: potency means the concentration at half of the fitted maximal effect
[18] = qHTS assay to identify small molecule that activate the aryl hydrocarbon receptor (AhR) signaling pathway - cell viability counter screen (AID 743086); further: nearly all actives have a fitted effect of over 45% in size; further: potency means the concentration at half of the fitted maximal effect
Outline: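 HepG2-AhR-luc (HG2L7.5c1) cells, 4000/well, treated 24 h at 37 C with compound; viability measured as CellTiter-Fluor fluorescence after 30 min in the same wells as the luciferase read.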

[19] = molecular target: Aryl hydrocarbon receptor (Homo sapiens) (UniProt P35869); experiment: qHTS assay to identify small molecule that activate the aryl hydrocarbon receptor (AhR) signaling pathway (AID 743085); further: nearly all actives have a fitted effect of over 15% in size; further: potency means the concentration at half of the fitted maximal effect
Outline: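 A multiplexed format paired cell viability (CellTiter-Fluor fluorescence) with AhR-dependent luciferase output (ONE-Glo luminescence) in the same wells of HepG2 DRE-luc cells after 24 h compound exposure at 37C.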

Chain of Aromatase (Homo sapiens) (P11511 whole entry, looked up): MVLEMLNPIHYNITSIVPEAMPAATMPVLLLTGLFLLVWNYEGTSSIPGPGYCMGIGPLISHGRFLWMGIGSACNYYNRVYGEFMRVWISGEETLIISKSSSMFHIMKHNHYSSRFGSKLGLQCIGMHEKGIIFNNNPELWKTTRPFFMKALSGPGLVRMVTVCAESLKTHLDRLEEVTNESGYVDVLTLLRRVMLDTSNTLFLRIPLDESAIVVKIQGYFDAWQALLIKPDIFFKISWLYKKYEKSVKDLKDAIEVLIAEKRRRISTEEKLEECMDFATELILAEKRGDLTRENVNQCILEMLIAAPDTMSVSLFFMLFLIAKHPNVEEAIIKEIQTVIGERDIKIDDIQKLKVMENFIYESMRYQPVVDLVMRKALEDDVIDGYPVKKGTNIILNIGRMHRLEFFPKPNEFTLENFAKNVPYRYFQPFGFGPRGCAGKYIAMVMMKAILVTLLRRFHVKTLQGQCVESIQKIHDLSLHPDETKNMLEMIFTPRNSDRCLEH
Chain of Aryl hydrocarbon receptor (Homo sapiens) (P35869 whole entry, looked up): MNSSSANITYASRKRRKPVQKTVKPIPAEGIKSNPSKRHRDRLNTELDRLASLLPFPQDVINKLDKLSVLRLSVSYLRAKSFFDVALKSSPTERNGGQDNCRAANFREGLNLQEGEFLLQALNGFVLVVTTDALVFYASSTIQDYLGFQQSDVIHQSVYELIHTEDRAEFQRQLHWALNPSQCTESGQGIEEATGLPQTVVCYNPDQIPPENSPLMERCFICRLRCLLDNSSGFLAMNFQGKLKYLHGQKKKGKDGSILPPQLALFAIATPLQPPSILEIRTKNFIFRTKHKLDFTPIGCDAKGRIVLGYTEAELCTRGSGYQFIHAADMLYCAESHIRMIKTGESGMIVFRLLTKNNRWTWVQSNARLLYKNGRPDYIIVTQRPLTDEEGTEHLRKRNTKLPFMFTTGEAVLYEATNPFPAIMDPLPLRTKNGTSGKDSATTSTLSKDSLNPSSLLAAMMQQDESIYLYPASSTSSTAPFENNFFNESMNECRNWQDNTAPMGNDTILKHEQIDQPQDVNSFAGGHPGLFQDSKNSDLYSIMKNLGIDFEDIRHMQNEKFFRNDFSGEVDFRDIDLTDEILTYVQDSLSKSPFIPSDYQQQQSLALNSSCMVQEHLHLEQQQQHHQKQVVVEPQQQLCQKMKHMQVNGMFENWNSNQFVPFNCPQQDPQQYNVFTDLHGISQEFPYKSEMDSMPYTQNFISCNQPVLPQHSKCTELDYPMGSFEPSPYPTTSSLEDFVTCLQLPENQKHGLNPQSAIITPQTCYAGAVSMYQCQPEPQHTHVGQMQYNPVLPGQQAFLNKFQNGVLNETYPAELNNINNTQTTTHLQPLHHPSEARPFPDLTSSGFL

SMILES | Potency [1] | Potency [2] | Potency [3] | outcome [4] | Potency [5] | Potency [6] | Potency [7] | outcome [8] | Potency [9] | Potency [10] | Potency [11] | Potency [12] | Potency [13] | Potency [14] | Potency [15] | Potency [16] | Potency (Aromatase (Homo sapiens)) | Potency [17] | Potency [18] | Potency [19]
Cc1ccccc1-n1c(C)nc2ccccc2c1=O | inactive | inactive | inactive | inactive | inactive | inactive | inactive | inactive | inactive | inactive | inactive | 60.4 µM (active) | inactive and 24.1 µM (active) | inactive | inactive | inactive | inactive | inactive and 24.1 µM (active) | inactive and 24.1 µM (active) | 
CCCSc1cc(OC)c(CCN)cc1OC |  |  | inactive | inactive | inactive | inactive | inactive | inactive | inactive | inactive | inactive | 0.258 µM (active) | 29 µM (active) | 32.5 µM (active) |  | inactive | 32.5 µM (active) |  | 32.5 µM (active) | 29 µM (active)
C1CN(P2(N3CC3)=NP(N3CC3)(N3CC3)=NP(N3CC3)(N3CC3)=N2)CCO1 (stereo unspecified) | inactive | inactive | inactive | inactive | inactive | inactive | inactive | inactive | inactive | inactive | inactive | 8.41 µM (active) | inactive | inactive | inactive |  | inactive | inactive | inactive | inactive
COC(=O)[C@]12CCC(C)(C)C[C@H]1[C@H]1C(=O)C=C3[C@@]4(C)C=C(C#N)C(=O)C(C)(C)[C@@H]4CC[C@@]3(C)[C@]1(C)CC2 |  | 2.98 µM (active) | inactive | inactive | inactive | inactive | inactive | inactive | inactive | inactive | inactive |  | 1.68 µM (active) | 0.473 µM (active) |  | 3.38 µM (active) |  |  | 3.76 µM (active) | inactive
CC(=O)OO | inactive | inactive | inactive | inactive | inactive | inactive | inactive | inactive | inactive | inactive | inactive | inactive | inactive | inactive | inactive | inactive | inactive | inactive | inactive | inactive
C[C@@H]1[C@H](O)[C@@H](C)/C=C/C=C/CC/C=C/C=C/C=C/C=C/[C@H](O[C@H]2O[C@@H](C)[C@H](O)[C@@H](N)[C@H]2O)CC2O[C@](O)(C[C@@H](O)[C@H](O)CC[C@@H](O)C[C@@H](O)C[C@@H](O)CC(=O)O[C@H]1C)C[C@H](O)[C@H]2C(=O)O | inactive | inactive | inactive | inactive | inactive | inactive | inactive | inactive | inactive | inactive | inactive | inactive | inactive | inactive | inactive | inactive | inactive | inactive | inactive | inactive
CNC(=O)Oc1ccc2c(c1)[C@]1(C)CCN(C)[C@@H]1N2C |  |  |  |  |  |  |  |  |  |  |  |  |  |  |  |  | inactive |  |  | inactive
O=C1C[C@@H]2OCC=C3CN4CC[C@]56c7ccccc7N1[C@H]5[C@H]2[C@H]3C[C@H]46 (tested in a mixture with another compound) |  | inactive | inactive | inactive |  | inactive | inactive | inactive | inactive | inactive | inactive | inactive | inactive | inactive | inactive | inactive | inactive | inactive | inactive | 
CCCCNC(C)(C)[P+](=O)O | inactive | inactive | inactive | inactive | inactive | inactive | inactive | inactive | inactive | inactive | inactive | inactive | inactive | inactive | inactive |  | inactive | inactive | inactive | inactive
CC(C)=CCN1CC[C@]2(C)c3cc(O)ccc3C[C@H]1[C@H]2C | inactive | inactive | inactive | inactive | inactive | inactive | inactive | inactive | inactive | inactive | inactive | 27.3 µM (active) | inactive |  | inactive | inactive | inactive | inactive | inactive | inactive
C[C@@H]1[C@H]2Cc3ccc(O)cc3[C@]1(C)CCN2C | inactive | inactive | inactive | inactive | inactive | inactive | inactive | inactive | inactive | inactive | inactive |  |  | 50.2 µM (active) | inactive | inactive |  | inactive | inactive | inactive
C[C@]12CCC(=O)C[C@@H]1CC[C@@H]1[C@@H]2CC[C@@]2(C)[C@H]1CC[C@]2(C)O | inactive | inactive | inactive | inactive | inactive | inactive | inactive | inactive | inactive | inactive | inactive | inactive | inactive |  | inactive | inactive | inactive | inactive | inactive | inactive
COC(=O)[C@@H]1[C@H]2CC[C@@H](C[C@H]1OC(=O)c1ccccc1)N2C | inactive | inactive | inactive | inactive | inactive | inactive | inactive | inactive | inactive | inactive | inactive | inactive | inactive | inactive | inactive | inactive | inactive | inactive | inactive | inactive
O=C(OCCN1CCCCC1)C(O)(c1ccccc1)c1ccccc1 | inactive | inactive | inactive | inactive | inactive | inactive | inactive | inactive | inactive | inactive | inactive | inactive | inactive | inactive | inactive | inactive | inactive | inactive | inactive | inactive
CN(C)[C@H](Cc1ccccc1)c1ccccc1 | inactive | inactive | inactive | inactive | inactive | inactive | inactive | inactive | inactive | inactive | inactive | inactive | inactive | inactive | inactive | inactive | inactive | inactive | inactive | inactive
C=C[C@H]1CN2CC[C@H]1C[C@H]2[C@H](OC(=O)OCC)c1ccnc2ccc(OC)cc12 | inactive | inactive | inactive | inactive | inactive | inactive | inactive | inactive | inactive | inactive | inactive | inactive |  | inactive | inactive |  | inactive | inactive | inactive | 
CN1c2ccccc2C(NCCCCCCC(=O)O)c2ccc(Cl)cc2S1(=O)=O (stereo unspecified) | inactive | inactive | inactive | inactive | inactive | inactive | inactive | inactive | inactive | inactive | inactive |  |  | inactive | inactive | inactive | inactive | inactive | inactive | inactive
COc1ccc2c3c1O[C@H]1C(=O)CC[C@H]4[C@@H](C2)N(C)CC[C@]314 | inactive | inactive | inactive | inactive | inactive | inactive | inactive | inactive | inactive | inactive | inactive | inactive | inactive |  | inactive |  | inactive | inactive | inactive | inactive
C[C@H]1CC[C@]2(NC1)O[C@H]1C[C@H]3[C@@H]4CC[C@H]5C[C@@H](O)CC[C@]5(C)[C@H]4CC[C@]3(C)[C@H]1[C@@H]2C | inactive | inactive | inactive | inactive |  | inactive | inactive | inactive | inactive | inactive | inactive | inactive |  | 26.6 µM (active) | inactive | inactive | inactive | inactive | inactive | inactive
CCC1(c2ccccc2)C(=O)NC(=O)N(C)C1=O (stereo unspecified) | inactive | inactive | inactive | inactive | inactive | inactive | inactive | inactive | inactive | inactive | inactive | inactive | inactive | inactive | inactive |  | inactive | inactive | inactive | inactive
CN1CCCC(=C(c2cccs2)c2cccs2)C1 | inactive | inactive | inactive | inactive | inactive | inactive | inactive | inactive | inactive | inactive | inactive |  | inactive | inactive | inactive | inactive | inactive | inactive | inactive | inactive
